Test results published in PubChem BioAssay (NCI).
Values joined by “and” are separate entries in the source; they are usually repeats but may differ in a detail not shown here. Identical values can stand only once. This is part of a sample that, as a whole, favours compounds with a hit. Of some 79,000 tested, about 15% had one in any assay. Values without a mark were called inactive. Active and inactive are the calls of the source. Cut-off read from the data, not from the text of the source: active = growth inhibition above about 70%; inactive = the rest.

What was measured:
[1] = NCI Yeast Anticancer Drug Screen. Data for the rad50 strain (AID 155);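 note: 0% = growth of vehicle-only cultures of the same strain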; conditions: S. cerevisiae rad50 strain growth inhibition, active compounds read high; at 50.0 µM unless noted
Method in brief: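 Genetically altered yeast (DNA repair pathway); compound treatment; growth inhibition vs vehicle ctrl.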

[2] = NCI Yeast Anticancer Drug Screen. Data for the mec2-1 strain (AID 157); conditions: S. cerevisiae mec2-1 strain, active compounds read high; at 50.0 µM unless noted
Method in brief: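 Readout is yeast growth inhibition, normalised to vehicle-treated controls, in the mec2-1 strain exposed to compound.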

[3] = NCI Yeast Anticancer Drug Screen. Data for the sgs1 mgt1 strain (AID 161);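 note: 0% = growth of cultures given vehicle only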; conditions: S. cerevisiae sgs1 mgt1 strain, active compounds read high; at 50.0 µM unless noted
Method in brief: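 Percent growth inhibition was derived by comparing compound-exposed mutant yeast with vehicle-exposed cultures. The strain carries alterations in DNA damage repair.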

[4] = NCI Yeast Anticancer Drug Screen. Data for the cln2 rad14 strain (AID 165);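 note: 0% = growth equal to vehicle treated cultures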; conditions: S. cerevisiae cln2 rad14 strain, active compounds read high; at 50.0 µM unless noted
Method in brief: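 Relative to vehicle controls, growth inhibition of compound-treated cln2 rad14 yeast was recorded.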

[5] = NCI Yeast Anticancer Drug Screen. Data for the bub3 strain (AID 167); conditions: S. cerevisiae bub3 mutant strain, active compounds read high; at 50.0 µM unless noted
Method in brief: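 Yeast carrying a defined mutation is treated with each compound, and growth is compared with that of vehicle-exposed cells to give inhibition.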

[6] = NCI Yeast Anticancer Drug Screen. Data for the mlh1 rad18 strain (AID 175); conditions: S. cerevisiae mlh1 rad18 strain growth inhibition, active compounds read high; at 50.0 µM unless noted
Method in brief: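 Test agents were incubated with a yeast strain of defined genotype (DNA damage repair defect). Inhibition of growth was derived by comparison with vehicle-exposed cultures.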

| Compound | growth inhibition [1] | growth inhibition [2] | growth inhibition [3] | growth inhibition [4] | growth inhibition [5] | growth inhibition [6] |
| --- | --- | --- | --- | --- | --- | --- |
| Oc1ccccc1-c1cc(-c2ccccc2)nc(NCCCNc2nc(-c3ccccc3)cc(-c3ccccc3O)n2)n1 | -11.2% | 8% | -5.3% | -14.8% | 35% | 14.2% |
| COc1ccc(/C=N/NC(=O)c2ccccc2)c(OC)c1 | 17.1% | 0% | 6.65% | 17.7% | 28.2% | 9.3% |
| C=C1c2nc3ccccc3n2C=C(c2ccc(C)cc2)N1c1ccc(C)cc1 | 24.6% | 18% | 16.2% | 25% | 11.2% | 29.8% |
| CC(C)=CCNc1ncnc2c1ncn2CCC(=O)O | -23.9% | -4.6% | -57% | -4.45% | -9.85% | -28.9% |
| Brc1cccc(C=NC23CC4CC(CC(C4)C2)C3)c1 | 13.7% | -13.8% | 12.4% | -52.1% | -13.3% | -4.6% |
| O=C(O)CCN1C(=O)CSC1=S | 6.7% | 2.15% | -21.8% | -2.4% | 20.6% | -5.7% |
| N#Cc1c(C(F)(F)F)cc(-c2cccs2)nc1SC(C(=O)Nc1cc(C(F)(F)F)cc(C(F)(F)F)c1)c1ccccc1 (stereo unspecified) | 13.6% | -13.8% | 9.5% | 17.3% | 9.1% | 10.4% |
| NC1=NC(=O)/C(=C/c2ccccc2[N+](=O)[O-])C(N)=N1 | -26.9% | -0.05% | 10.8% | 4.8% | -5.6% | 24.1% |
| CCCCCP(=O)(O)O.[Cu+2] | -41.4% | -39.6% | -9.9% | -40% | -31.6% | -14.2% |
| CC(CC(=O)c1cccc2ccccc12)C(=O)O (stereo unspecified) | 19% | 3.3% | 2.85% | 0.55% | -10.7% | 24.3% |
| CCOC(=O)CN(Cn1cncn1)Cn1cncn1 | 26% | 5.55% | 22.2% | -30.2% | -43.4% | 10.8% |
| OCC1COCO1 (stereo unspecified) | 0.35% | -4.1% | -8.75% | -1.65% | -6.5% | 9.2% |
| Nc1nc(Cl)cc(NCCO)n1 | -1.15% and -5.05% | -36.6% and 7% | -39.5% and 20.7% | -7.85% and -0.25% | -21.1% and 4.8% | 1.8% and 43.4% |
| O=C(O)C1CC(=O)N(Cc2ccccc2)C1 (stereo unspecified) | 32.8% | 33.3% | 34.6% | 6.45% | 26.7% | 34% |
| CCc1nc(N)nc(N)c1-c1ccc(NC2CCCCC2)c([N+](=O)[O-])c1 | 10.3% | 14.2% | 16.1% | 17.9% | -6.05% | 27.1% |
| COc1ccc2c(c1)c(C)cc[n+]2C | -3.3% | 8.5% | -5.9% | -9.65% | -3.05% | -19.3% |
| OC1(C#CC#CC2(O)CCCCC2)CCCCC1 | 12.9% | 15.7% | 0.2% | 10.1% | 3.4% | 4.2% |
| CC(C)N(CCO)CC(O)Cn1cnc2ncnc(N)c21 (stereo unspecified) | 2.15% | -10.8% | -24.9% | 6.7% | -28.4% | 4.45% |

| Compound | growth inhibition [1] | growth inhibition [2] | growth inhibition [3] | growth inhibition [4] | growth inhibition [5] | growth inhibition [6] |
| --- | --- | --- | --- | --- | --- | --- |
| CCOC(CN)(OCC)c1ccncc1 | 10.9% | 14.2% | 8.65% | -27.1% | 11.2% | -0.05% |
| CCC1CC2CC(c3cc4c(cc3OC)N(C)C3C(O)(C(=O)OC)C(OC(C)=O)C5(CC)C=CCN6CCC43C65)c3[nH]c4ccccc4c3CCN(C1)C2 (stereo unspecified) | 17.9% | 14.3% | 28.9% | 2% | 8.65% | 43.4% |
| O=C(C1=CCCCC1)c1ccc(-c2ccccc2)cc1 | -4.25% | 11.2% | 2.25% | -14.6% | -6.15% | 4.65% |
| COC(=O)NCC1OCC2OC(C)(C)OC12 (stereo unspecified) | 14.8% | 3.25% | -10.9% | -62.5% | 14.8% | 9.35% |
| COC1OC(COS(=O)(=O)c2ccc(C)cc2)C(OS(=O)(=O)c2ccc(C)cc2)C(OS(=O)(=O)c2ccc(C)cc2)C1OS(=O)(=O)c1ccc(C)cc1 (stereo unspecified) | -7.45% | -16.5% | -11.7% | -8.6% | 0.75% | 18.6% |
| O/C(=C/c1ncnc2ccccc12)c1cccc(Cl)c1 | 12.5% | 4.4% | 22.8% | -11.4% | 14.7% | 15% |
| CC(CN(C)C)C(=O)/C=C/c1ccc(Cl)cc1 (stereo unspecified) | 20% | 19% | 1.75% | 2.8% | -13.7% | 18.4% |
| CN(C)c1ccc(C2NC(=S)NC3=C2CCCC3)cc1 (stereo unspecified) | -15.1% | -15.6% | 5% | -20.6% | 22.8% | 14.6% |
| COc1cc2c(cc1OCc1ccccc1)C(Cc1cc(Br)sc1Br)=NCC2 | 57.8% | 58.5% | 54% | 50.3% | 70.5% (active) | 43.4% |
| N/N=C1\CC2C3CC4(OCCO4)C4C3CC2C14 (stereo unspecified) | 1.6% | -4.7% | 1.75% | 6.55% | -7.6% | 0.15% |
| CC1(C)C2CCC1(C)C(/C=N/NC(N)=O)C2 (stereo unspecified) | 5.4% | 17.8% | -5.6% | -46% | 20.4% | 12.8% |
| CC(=O)OCC1OC(n2c3c(c(-c4cccc5ccccc45)c(C#N)c2=S)CCCC3)C(OC(C)=O)C(OC(C)=O)C1OC(C)=O (stereo unspecified) | -1.25% | -5.3% | 14% | 6.15% | -5.8% | 12.7% |
| C[C@]12CCC(=O)C=C1CC[C@H]1[C@@H]3CC[C@](O)(C(=O)CO)[C@@]3(C)CC(=O)[C@@]12SC(N)=O | -4.6% | 6.55% | 3.9% | 20.8% | 6.1% | -15.7% |
| COc1cccc(C2SC(N)=Nc3c2c(C)nn3C(=O)c2ccccc2O)c1 (stereo unspecified) | 19.7% | 9.25% | 33.1% | 17.6% | 38% | 24.9% |
| Cc1ccc2[nH]c(=O)[nH]c(=O)c2c1 | -5.85% | -5% | -4.5% | -45.2% | -3.5% | -12.7% |
| COc1ccc(C(CC(=O)C(C)(C)CN2CCCCC2)SCCS(=O)(=O)O)cc1 (stereo unspecified) | -2.75% | -4.9% | -3.15% | 2.85% | -1.6% | 4.15% |
| O=C1C(=O)c2ccccc2C(O)=C1C1CCCCC1 | 44.4% | 2.15% | 24.3% | 5.55% | 18.1% | 26.9% |
| CCOC(=O)Nc1nc2ccccc2n1CN1CCCC1 | -4.7% | -17.9% | -11.3% | 3.65% | 22.4% | 18.8% |
